Measurements: paper PMC5540273 (PLoS ONE, 2017)

How the values were obtained:
Settings in all cases: concentration: 1 μM,replicates: in singlicate; n = 1
PCTK2 = system: T1, PCTK2
T1 construct: gene CDK17

PCTK3 = system: T2, PCTK3
T2 construct: gene CDK18

PDGFRA = system: PDGFRA
PDGFRB = system: PDGFRB
PDPK1 = system: PDPK1
PFTAIRE2 = system: PFTAIRE2
PFTK1 = system: T3, PFTK1
T3 construct: gene CDK14

PHKG1 = system: PHKG1
PHKG2 = system: PHKG2
PIK3C2B = system: PIK3C2B
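Further: KINOMEscan kinase panel screen.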

SMILES	%Inh (PCTK2) [%]	%Inh (PCTK3) [%]	%Inh (PDGFRA) [%]	%Inh (PDGFRB) [%]	%Inh (PDPK1) [%]	%Inh (PFTAIRE2) [%]	%Inh (PFTK1) [%]	%Inh (PHKG1) [%]	%Inh (PHKG2) [%]	%Inh (PIK3C2B) [%]
Cc1ccc(CC(=O)N2CCc3cc(-c4cn(C)c5ncnc(N)c45)ccc32)cc1 [GSK2634758]	0	0	39	96.4	57	9	17	0	0	40
C[C@@H]1CNc2c(sc3ccc4nc(-c5ccncc5)ccc4c23)C(=O)N1	6	0	72	56	0	0	0	39	55	0
CCn1c(-c2nonc2N)nc2cncc(CNC3CCNCC3)c21.Cl [SB-747651]	0	0	0	4	18	14	1	25	0	0
CS(=O)c1ccc(-c2coc3ccc(-c4n[nH]c(=O)o4)cc23)cc1 (stereo not drawn)	2	0	10	0	0	0	4	0	6	8
Cl.Nc1n[nH]c2cc(-c3ccccn3)ccc12 [GSK2189892]	13	0	0	16	0	5	6	0	0	0
FC(F)(F)c1cc(Br)cc(Nc2nccc(-c3cnn4ncccc34)n2)c1 [GW810578]	21	31	64	98.4	5	0	14	16	0	0
Cc1ccn2nc(-c3ccc(F)cc3)c(-c3ccncc3)c2c1.Cl [GW457859]	18	7	0	33	0	7	24	0	11	0
COc1cccc(C2=C(Nc3cccc(Cl)c3)C(=O)NC2=O)c1 [SB-341556]	0	6	0	17	0	8	0	0	0	0
Cc1ccc2c(-c3ccnc(Nc4ccc(C(F)(F)F)cc4)n3)cnn2n1 [GW819776]	12	0	0	45	0	12	0	18	0	0
O=c1[nH]cc(-c2ccc(O)cc2)c2sc(-c3ccncc3)cc12 [GSK1033723]	12	17	0	18	0	11	18	7	22	0
CN(c1cccc(CNc2nc(Nc3ccc4c(c3)CC(=O)N4)ncc2C(F)(F)F)c1)S(C)(=O)=O	2	4	34	72	65	10	17	40	18	0
CN1CCN(CCNc2nc3cc(Oc4ccc(NC(=O)Nc5cc(C(F)(F)F)ccc5F)cc4)ccc3[nH]2)CC1.Cl.Cl [GW768504]	0	0	84	99.6	0	37	18	0	0	14
C[C@@H]1CNc2c(sc3ccc4nc(-c5ccc(O)cc5)ccc4c23)C(=O)N1	0	4	42	56	0	18	8	31	0	16
O=C(Nc1cccc(C(F)(F)F)c1)c1cccc(Oc2ccc3nccn3n2)c1	0	0	98.5	99.9	13	0	0	33	0	99.3
C[C@@H](Oc1cc(-n2cnc3cc(-c4ccncc4)ccc32)sc1C(N)=O)c1ccccc1Cl [GSK479719]	0	15	67	95.1	40	17	18	0	16	0
Cl.Cl.NC[C@H](CC1CCCCC1)NC(=O)c1ccc(-c2ccnc3[nH]ccc23)s1 [GSK1581428]	0	0	80	97.3	18	32	31	36	13	0
COc1cc2nccc(Nc3ccc(Oc4ccccc4)cc3)c2cc1OC.Cl [GI261656]	0	0	77	92	0	5	9	0	6	0
Cc1ccc(Nc2ccnc(Nc3ccc4c(c3)CS(=O)(=O)C4)n2)cc1O.Cl [GW579362]	35	16	92.8	100	38	15	27	0	1	4
Cc1ccc(C(=O)Nc2ccc(Oc3ccc4nc(NC(=O)C5CC5)cn4c3)c(F)c2)c(=O)n1-c1ccccc1	2	0	98.2	96.5	0	9	0	26	0	0
COc1cc2c(Nc3ccc(NC(=O)c4ccccc4)cc3)ncnc2cc1OCCCN1CCOCC1 [GSK301329]	0	28	24	55	0	10	12	0	0	0
Cn1ccc2ncnc(Oc3ccc(NC(=O)Nc4cnn(C(C)(C)C)c4)c(Cl)c3)c21	5	0	99.6	100	5	0	0	0	0	27
O=C(Nc1ccccc1)c1cccc(Oc2ccc3nccn3n2)c1	0	38	66	99.3	0	0	38	15	0	0
Cn1ccc2ncnc(Oc3ccc(NC(=O)Nc4cncc(C(F)(F)F)c4)c(Cl)c3)c21	0	0	98.2	100	26	0	0	0	9	0
CC(C)S(=O)(=O)N1CCN(Cc2ccc3c(c2)nc(NC(=O)c2ccsc2)n3C[C@H](O)c2ccccc2)CC1 [GW635815]	0	4	0	38	4	19	0	64	43	0
c1ccc(Oc2ccc(Nc3ccnc4ccc(-c5ccccn5)cc34)cc2)cc1 [GW407034]	0	17	0	34	0	0	15	0	0	4
CS(=O)(=O)c1cccc(CNc2nc(Nc3ccc4c(c3)[C@@H]3C[C@@H]4CNC3=O)ncc2C(F)(F)F)c1	0	0	9	73	0	18	0	0	0	0
NC(=O)Nc1sc(-c2ccc(F)cc2)cc1C(N)=O [GW789449]	100	0	5	54	13	16	0	1	0	40
CN(c1ccc2c(c1)nc(NCc1ccc(F)cc1)n2C)c1ccnc(Nc2ccc(CS(C)(=O)=O)cc2)n1.Cl [GW813244]	0	0	99	100	0	14	0	0	0	0
COC(=O)c1cccc(NC(=O)NC2CCN(c3ccnc(NCc4ccc(F)cc4)n3)CC2)c1 [GSK1379860]	0	33	14	7	5	0	7	0	0	0
CCN1CCN(CCCC(=O)Nc2n[nH]c3nc(-c4ccc(O)cc4)c(Br)cc23)CC1 [SB-731579]	40	41	39	99.4	0	11	31	0	2	0
